Measured values as given in PubChem BioAssay AID525 (The Scripps Research Institute Molecular Screening Center, 2006).
About 360 (0.55%) of roughly 65,000 compounds were called active.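 How the source made its calls: active means inhibition above the mean inhibition of all tested compounds plus 3 SD (cut at about 48% in these data); inactive means the rest.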 The full list was thinned out, with actives kept by preference.

What follows are molecules tested against Steroidogenic factor 1 (Homo sapiens) (UniProt Q13285) (assay: suppressors of SF-1 driven luciferase transcription – cell-based, CHO-K1, Gal4-SF-1 LBD, luciferase luminescence, primary screen (AID 525;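 further: 0% = SF-1 transfected cells with DMSO and 100% = mock-transfected cells lacking SF-1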)). Details: CHO-K1 Gal4-SF-1 LBD luciferase reporter; at 10 µM; active compounds read high.
Chain of Steroidogenic factor 1 (Homo sapiens) (Q13285 whole entry, looked up, the tested form may be a part): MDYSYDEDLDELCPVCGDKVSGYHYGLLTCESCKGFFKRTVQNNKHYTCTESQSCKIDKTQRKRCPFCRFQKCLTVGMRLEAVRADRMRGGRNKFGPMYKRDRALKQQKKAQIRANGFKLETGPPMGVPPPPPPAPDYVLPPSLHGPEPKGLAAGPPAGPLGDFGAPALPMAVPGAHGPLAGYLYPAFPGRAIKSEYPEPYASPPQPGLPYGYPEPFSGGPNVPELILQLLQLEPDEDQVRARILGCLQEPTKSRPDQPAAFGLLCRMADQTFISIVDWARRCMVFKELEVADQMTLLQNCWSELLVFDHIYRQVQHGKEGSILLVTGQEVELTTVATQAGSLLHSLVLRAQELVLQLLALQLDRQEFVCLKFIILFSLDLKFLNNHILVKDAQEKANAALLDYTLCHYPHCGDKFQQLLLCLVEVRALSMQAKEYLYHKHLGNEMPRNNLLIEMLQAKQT

| SMILES | inhibition |
| --- | --- |
| COCCN(CC(=O)Nc1ccccc1C)S(=O)(=O)c1ccc(S(=O)(=O)N2CCCC2)cc1 | 0.4% (inactive) |
| C=CCNC(=O)CCCOc1cccc(C)c1 | -11.2% (inactive) |
| O=C(Nc1ccccc1C(F)(F)F)c1cc(-c2ccc(O)cc2)on1 | -64.4% (inactive) |
| Fc1cc(F)c2nc(N3CCOCC3)sc2c1 | -52.6% (inactive) |
| c1c2c(cc3sc(N4CCCCC4)nc13)OCCO2 | 71.4% (active) |
| CCc1nnc(NC(=O)c2cccs2)s1 | -50% (inactive) |
| COc1ccc(C(CC(=O)O)NC(=O)Cc2ccccc2)cc1 (stereo not drawn) | 10.8% (inactive) |
| Cn1c(-c2ccco2)nc2cc3ccccc3cc21 | 54.3% (active) |
| CCOC(=O)c1ccc(-c2ccc(C(=O)Nc3cccnc3)o2)cc1 | -51.3% (inactive) |
| Cc1cccc(NC(=O)CSC(N)=O)c1C | 9.5% (inactive) |
| Cc1noc(/C=C/N(C)C)c1S(=O)(=O)N1CCCC(C(=O)NCc2ccco2)C1 (stereo not drawn) | 15% (inactive) |
| Fc1ccc2[nH]c3c(N4CCN(Cc5ccc6c(c5)OCO6)CC4)ncnc3c2c1 | 83.3% (active) |
| CCC(=O)Nc1ccc2c(c1)nc(CCN1CCN(C)CC1)n2C | 2.6% (inactive) |
| CC12CN(Cc3ccccc3)CC(C)(CN(Cc3ccccc3)C1)C2=NO | 25.5% (inactive) |
| COc1cc(C2C3C(=O)N(c4ccccc4)C(=O)C3ON2c2ccccc2)ccc1O (stereo not drawn) | -51.7% (inactive) |
| O=C(c1cccc(C(=O)N2CCN(c3ccc(F)cc3)CC2)c1)N1CCN(c2ccc(F)cc2)CC1 | 6.4% (inactive) |
| Cc1ccc(C(=O)Nc2nnc(-c3cccs3)s2)cc1C | -80.9% (inactive) |
| CCCOc1ccc(/C(O)=C2/C(=O)C(=O)N(CCN(C)C)C2c2ccc(OC)c(OC)c2)cc1 (stereo not drawn) | -2.4% (inactive) |
| COc1ccc(N2C(=O)CCC(C(=O)Nc3ccccn3)C2c2ccc(OC)c(OC)c2)cc1 (stereo not drawn) | -11% (inactive) |
| CCOc1cc(C(=O)N2CCc3cc(OC)c(OC)cc3C2)ccc1OC(F)F | 77.3% (active) |

| SMILES | inhibition |
| --- | --- |
| CCOC(=O)C1=C(C)NC(C)=C(C(=O)OCC)C1c1ccccn1 | 6.7% (inactive) |
| CCOc1ccccc1NC(=O)CCc1ccc(C)o1 | 14.7% (inactive) |
| Brc1cccc(-c2nnc3n2CCC3)c1 | 3.8% (inactive) |
| CN(Cc1ccccc1)Cc1ccccc1F | 9.2% (inactive) |
| Cn1c(=O)c2c(nc(SCC(=O)Nc3ccccc3N3CCCCC3)n2C)n(C)c1=O | -2.8% (inactive) |
| CC(C)(CNCC(O)c1ccccc1)N1CCOCC1 (stereo not drawn) | -12.6% (inactive) |
| O=C(OCC(=O)c1cccs1)C1=COCCO1 | -24.5% (inactive) |
| Cc1cc(NC(=O)c2cc(-c3cccs3)on2)nn1Cc1ccc(Cl)cc1 | 2.7% (inactive) |
| C=CCn1c(=O)c2ccccc2n2c(SCC(=O)N3CCCc4ccccc43)nnc12 | 8.4% (inactive) |
| COc1cccc(CN2C(=O)CCC2(C)C(=O)NC2CCCCCC2)c1 (stereo not drawn) | -6.9% (inactive) |
| CC[C@]1(O)C[C@@H]2CN(CCc3c([nH]c4ccccc34)[C@@](C(=O)OC)(c3cc4c(cc3OC)N(C)[C@H]3[C@@](O)(C(=O)OC)[C@H](OC(C)=O)[C@]5(CC)C=CCN6CC[C@]43[C@@H]65)C2)C1 | 73.1% (active) |
| CC(C)C(c1nnnn1Cc1ccccc1)N1CCC(C(N)=O)CC1 (stereo not drawn) | 7.4% (inactive) |
| CC1CCCCN1S(=O)(=O)c1ccc(C(=O)Nc2nnc(-c3cccs3)o2)cc1 (stereo not drawn) | 49.4% (active) |
| COC(=O)c1c(NC(=O)c2cccs2)sc2c1CCCC2 | -28.2% (inactive) |
| O=C(CS(=O)(=O)c1cn(Cc2cccc(F)c2)c2ccccc12)N1CCCCC1 | -5.4% (inactive) |
| CCN(c1ccccc1)S(=O)(=O)c1ccc(N)cc1 | -8.5% (inactive) |
| CN(C(=O)c1ccccn1)c1nnc(-c2ccccn2)s1 | -56.6% (inactive) |
| CS(=O)(=O)c1ccc2nc(NC(=O)CN3CCCCCC3)sc2c1 | 3.7% (inactive) |
| O=C(CCS(=O)(=O)c1ccccc1)Nc1nc2c(s1)CCCC2 | -3.7% (inactive) |
| O=C1CCC(Cc2ccccc2)N1 (stereo not drawn) | 7.6% (inactive) |

| SMILES | inhibition |
| --- | --- |
| COCc1cc(C)nc(SCC(=O)Nc2cccc(C)c2)c1C#N | 2.8% (inactive) |
| Cc1ccc(OCC(=O)Nc2ccc(-c3nnc(-c4ccco4)o3)cc2)cc1 | -65.5% (inactive) |
| Cc1csc(NC(=O)C2CCCN2C(=O)OCC(C)C)n1 (stereo not drawn) | 5.9% (inactive) |
| Cc1nnc(SCC(=O)N(C(C)C)C(C)C)nc1C | 3.3% (inactive) |
| Cc1ccc(-n2c(SCC(=O)Nc3ccc4c(c3)OCO4)nnc2-c2ccoc2C)cc1 | 1% (inactive) |
| NC(=O)C1CC=CCC1C(=O)OCC(Cl)=C(Cl)Cl (stereo not drawn) | 38.2% (inactive) |
| Cc1[nH]c2ccc(S(N)(=O)=O)cc2c1C | -22.2% (inactive) |
| CCOC(=O)N1CCC(Nc2c(NCCN3CCN(c4cccc(Cl)c4)CC3)c(=O)c2=O)CC1 | -1.7% (inactive) |
| COC(=O)c1cc(C(=O)CSc2nc(C)cc(C)n2)ccc1O | 11.2% (inactive) |
| Fc1ccc2[nH]c3c(N4CCSCC4)ncnc3c2c1 | 58.1% (active) |
| COc1ccc(CCNC(=O)CSc2nc(C)nc3c2oc2ccccc23)cc1OC | -27.3% (inactive) |
| O=C(OC1CCOC1=O)c1ccc(-c2nc3ccccc3s2)s1 (stereo not drawn) | 59.9% (active) |
| COc1ccc(-c2cc(C(=O)NC(C(=O)O)C(C)C)c(C)o2)cc1OC (stereo not drawn) | -56.5% (inactive) |
| O=C(NCCc1ccc(Cl)cc1)C1CC(=O)N(C2CCCCC2)C1 (stereo not drawn) | -13.3% (inactive) |
| CCCCOc1ccc(-c2nnc(-c3ccco3)o2)cc1 | -23.7% (inactive) |
| N#Cc1ccc(OCCN2C(=O)NC3(CCSC3)C2=O)cc1 (stereo not drawn) | -12.8% (inactive) |
| CC(C)Cc1cc(C(=O)NCCc2ccccc2)no1 | -80.7% (inactive) |
| COc1ccc(N2C(=O)C3CCCN3C2c2cc(OC)c(OC)cc2OC)cc1 (stereo not drawn) | 2.8% (inactive) |
